Hit rate of the full screen: of about 5,500 compounds, about 2,000 (36%) were called active. Inconclusive results (about 18%) are left out. No stated cut-off is given here; in the data, active means normalized growth mostly below about 0.91 (no sharp cut-off); inconclusive means no clear call, values can overlap the other calls; inactive means mostly above about 0.92. This is one part of the list.
Assay: chemical genetic growth profiling, strain panel (AID 1159580);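 further: tested at 20 µM; growth read once vehicle control cultures reached saturation at 30 °C; 1 = growth at the plate median or of vehicle wells; lower values mean less growth of the strain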
Details: growth OD

Measured: normalized growth

CCOc1ccc(NC(C)=O)cc1
inactive: S. cerevisiae deletion strains, locus YJR075W, strain HOC1, hits give low values 1.02 | S. cerevisiae deletion strains, locus YKL009W, strain mrt4, hits give low values 0.978 | S. cerevisiae deletion strains, locus YKL068W, hits give low values 0.976 | S. cerevisiae deletion strains, locus YKL085W, strain MDH1 (second series), hits give low values 0.985 | S. cerevisiae deletion strains, locus YKL085W, strain MDH1, hits give low values 0.985 | S. cerevisiae deletion strains, locus YKL160W, strain elf1, hits give low values 1.02 | S. cerevisiae deletion strains, locus YKL190W, strain CNB1, hits give low values 0.994 | S. cerevisiae deletion strains, locus YKR001C, strain vps1, hits give low values 0.98 | S. cerevisiae deletion strains, locus YKR026C, strain gcn3, hits give low values 1.01 | S. cerevisiae deletion strains, locus YKR091W, strain srl3, hits give low values 1.01 | S. cerevisiae deletion strains, locus YLL001W, strain dnm1, hits give low values 1.01 | S. cerevisiae deletion strains, locus YLL026W, hits give low values 1.01 | S. cerevisiae deletion strains, locus YLL041C, strain sdh2, hits give low values 1.02 | S. cerevisiae deletion strains, locus YLR027C, strain aat2, hits give low values 1.01 | S. cerevisiae deletion strains, locus YLR039C, strain RIC1, hits give low values 1.01 | S. cerevisiae deletion strains, locus YLR058C, strain SHM2, hits give low values 0.994 | S. cerevisiae deletion strains, locus YLR102C, strain apc9, hits give low values 0.976 | S. cerevisiae deletion strains, locus YLR113W, strain HOG1, hits give low values 0.997 | S. cerevisiae deletion strains, locus YLR221C, strain rsa3, hits give low values 0.999 | S. cerevisiae deletion strains, locus YLR258W, strain gsy2, hits give low values 1.02 | S. cerevisiae deletion strains, locus YLR262C, strain YPT6 (second series), hits give low values 1.03 | S. cerevisiae deletion strains, locus YLR262C, strain YPT6, hits give low values 0.999 | S. cerevisiae deletion strains, locus YLR268W, strain sec22, hits give low values 1.01 | S. cerevisiae deletion strains, locus YLR320W, strain mms22, hits give low values 1 | S. cerevisiae deletion strains, locus YLR330W, strain CHS5, hits give low values 0.993 | S. cerevisiae deletion strains, locus YLR342W, strain FKS1 (second series), hits give low values 0.957 | S. cerevisiae deletion strains, locus YLR342W, strain FKS1, hits give low values 1.03 | S. cerevisiae deletion strains, locus YLR357W, strain rsc2, hits give low values 1.01 | S. cerevisiae deletion strains, locus YLR370C, strain arc18, hits give low values 1.01 | S. cerevisiae deletion strains, locus YLR371W, strain rom2, hits give low values 0.962 | S. cerevisiae deletion strains, locus YLR384C, strain iki3, hits give low values 1.02 | S. cerevisiae deletion strains, locus YLR418C, strain cdc73, hits give low values 1 | S. cerevisiae deletion strains, locus YML016C, strain PPZ1, hits give low values 0.996 | S. cerevisiae deletion strains, locus YML032C, strain rad52, hits give low values 0.994 | S. cerevisiae deletion strains, locus YML120C, strain ndi1, hits give low values 1.02 | S. cerevisiae deletion strains, locus YML124C, strain tub3, hits give low values 0.99 | S. cerevisiae deletion strains, locus YMR058W, strain fet3, hits give low values 1.01 | S. cerevisiae deletion strains, locus YMR078C, strain ctf18, hits give low values 0.991 | S. cerevisiae deletion strains, locus YMR125W, strain sto1, hits give low values 1.02 | S. cerevisiae deletion strains, locus YMR129W, hits give low values 1.01 | S. cerevisiae deletion strains, locus YMR205C, strain PFK2, hits give low values 1.03 | S. cerevisiae deletion strains, locus YMR223W, strain ubp8, hits give low values 0.988 | S. cerevisiae deletion strains, locus YMR231W, strain pep5, hits give low values 1.01 | S. cerevisiae deletion strains, locus YMR263W, strain SAP30, hits give low values 1.01 | S. cerevisiae deletion strains, locus YMR307W, strain GAS1, hits give low values 0.978 | S. cerevisiae deletion strains, locus YNL067W, strain RPL9B, hits give low values 1.03 | S. cerevisiae deletion strains, locus YNL071W, strain lat1, hits give low values 1.01 | S. cerevisiae deletion strains, locus YNL128W, strain TEP1, hits give low values 1.02 | S. cerevisiae deletion strains, locus YNL153C, strain GIM3, hits give low values 1.01 | S. cerevisiae deletion strains, locus YNL183C, strain NPR1, hits give low values 0.995 | S. cerevisiae deletion strains, locus YNL209W, strain ssb2, hits give low values 1.02 | S. cerevisiae deletion strains, locus YNL233W, strain BNI4, hits give low values 1.01 | S. cerevisiae deletion strains, locus YNL248C, strain rpa49, hits give low values 1.02 | S. cerevisiae deletion strains, locus YNL250W, strain rad50, hits give low values 0.991 | S. cerevisiae deletion strains, locus YNL271C, strain bni1, hits give low values 0.972 | S. cerevisiae deletion strains, locus YNL298W, strain CLA4, hits give low values 0.989 | S. cerevisiae deletion strains, locus YNL307C, strain MCK1, hits give low values 0.991 | S. cerevisiae deletion strains, locus YNL322C, strain KRE1 (second series), hits give low values 1.01 | S. cerevisiae deletion strains, locus YNL322C, strain KRE1, hits give low values 1 | S. cerevisiae deletion strains, locus YNR049C, strain mso1, hits give low values 1.02 | S. cerevisiae deletion strains, locus YNR052C, strain pop2, hits give low values 0.987 | S. cerevisiae deletion strains, locus YOL006C, strain TOP1, hits give low values 1.15 | S. cerevisiae deletion strains, locus YOL012C, strain htz1 1.55 | S. cerevisiae deletion strains, locus YOL147C, strain pex11, hits give low values 0.993 | S. cerevisiae deletion strains, locus YOR001W, strain rrp6, hits give low values 1.02 | S. cerevisiae deletion strains, locus YOR061W, strain CKA2, hits give low values 0.996 | S. cerevisiae deletion strains, locus YOR069W, strain VPS5, hits give low values 1.07 | S. cerevisiae deletion strains, locus YOR070C, strain gyp1, hits give low values 1.02 | S. cerevisiae deletion strains, locus YOR080W, strain dia2, hits give low values 1.02 | S. cerevisiae deletion strains, locus YOR083W, strain WHI5, hits give low values 1.02 | S. cerevisiae deletion strains, locus YOR106W, strain vam3, hits give low values 1.01 | S. cerevisiae deletion strains, locus YOR136W, strain idh2, hits give low values 0.996 | S. cerevisiae deletion strains, locus YOR144C, strain elg1, hits give low values 0.997 | S. cerevisiae deletion strains, locus YOR184W, strain ser1, hits give low values 0.973 | S. cerevisiae deletion strains, locus YOR231W, strain MKK1, hits give low values 0.978 | S. cerevisiae deletion strains, locus YOR265W, strain rbl2, hits give low values 1.01 | S. cerevisiae deletion strains, locus YOR270C, strain vph1, hits give low values 1.02 | S. cerevisiae deletion strains, locus YOR290C, strain snf2, hits give low values 1.01 | S. cerevisiae deletion strains, locus YOR316C, strain cot1, hits give low values 0.983 | S. cerevisiae deletion strains, locus YPL051W, strain arl3, hits give low values 1 | S. cerevisiae deletion strains, locus YPL055C, strain LGE1, hits give low values 1.05 | S. cerevisiae deletion strains, locus YPL078C, strain atp4, hits give low values 1.01 | S. cerevisiae deletion strains, locus YPL106C, strain sse1, hits give low values 1.02 | S. cerevisiae deletion strains, locus YPL240C, strain hsp82, hits give low values 1.02 | S. cerevisiae deletion strains, locus YPL241C, strain CIN2, hits give low values 1.04 | S. cerevisiae deletion strains, locus YPL256C, strain CLN2, hits give low values 1.01 | S. cerevisiae deletion strains, locus YPR119W, strain clb2, hits give low values 0.989 | S. cerevisiae deletion strains, locus YPR141C, strain kar3, hits give low values 0.993 | S. cerevisiae deletion strains, locus YPR163C, strain tif3, hits give low values 0.995 | S. cerevisiae deletion strains, locus YPR167C, strain met16, hits give low values 0.978 | S. cerevisiae deletion strains, strain wtn01, hits give low values 0.989 | S. cerevisiae strains, strain wild type, hits give low values 0.992

Reference: PubChem BioAssay AID1159580 (chemical genetic matrix, 2015)
